# High-throughput results: PubChem BioAssay, National Center for Advancing Translational Sciences (NCATS)
# The list is not random: actives were taken first. Their share in the collection is about 9.4%.
# Rab9 promoter act = Rab9 promoter activation. Potency, µM (highest dose often 9.22 µM), for the others: at the top dose activation, negative = inhibition, most hits filed as activators. hit rate 2.8% among 320,000. Huh7 Rab9 promoter-luciferase reporter, luminescence, 24 h; note: % of control where 0% means no effect; nearly all actives have a fitted effect of over 60% in size
#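 Quantitative HTS format; Huh7 Rab9-luciferase reporter cells (1500/well) receive compound 2 h post-plating, incubate 24 h at 37 °C, then get luciferase reagent for 10 min before luminescence reading.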
# SMN2 splice enh = increases expression of the SMN2 splice variant; HEK293 SMN2-luciferase splicing reporter, luminescence, 30-36 h; Potency, µM (titrated, usually from 46.1 µM), without a hit: top-dose activity change, positive = activation, usual class: activators; hit rate 2.8% among 210,000; AID 1458; note: % of control where 0% means no effect; nearly all actives have a fitted effect of over 55% in size
#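 HEK293 cells carry an SMN2 minigene-luciferase reporter in which exon 7 inclusion puts luciferase in frame. Cells were seeded at 2000 cells/well, attached for 10-12 hours, then exposed to compounds for 30-36 hours at 37C before ONE-Glo luminescence.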
# ELG1 genotoxic = inducers of genotoxicity in HEK293T ELG1-luciferase cells; hit rate 1.3% among 330,000; HEK293T ELG1-luciferase reporter, luminescence, 16 h; Potency, µM (series often up to 46 µM), without a hit: at the top dose activity change, positive = activation, actives largely listed as activators; note: % of control where 0% means no effect; nearly all actives have a fitted effect of over 60% in size
#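 HEK293T cells expressing luciferase-tagged ELG1 were treated with compound or DMSO for 16 hr at 37°C. Luciferase activity was then read after 30 min with ONE-Glo at room temperature; rising signal flags genetic stress.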
# FLuc modulator = firefly luciferase modulation, counter-screen for miR-21 project | AID 588342 | purified FLuc, Km substrates, luminescence inhibition | P08659 | Potency, µM (highest dose often 57.5 µM), without a hit: at the top dose activity change, negative = inhibition, actives largely listed as inhibitors | hit rate 6.9% among 360,000;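 note: plate controls were vehicle for no effect and reference inhibitor for full effect; nearly all actives have a fitted effect of over 55% in size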
# Target sequence (P08659 whole entry, looked up): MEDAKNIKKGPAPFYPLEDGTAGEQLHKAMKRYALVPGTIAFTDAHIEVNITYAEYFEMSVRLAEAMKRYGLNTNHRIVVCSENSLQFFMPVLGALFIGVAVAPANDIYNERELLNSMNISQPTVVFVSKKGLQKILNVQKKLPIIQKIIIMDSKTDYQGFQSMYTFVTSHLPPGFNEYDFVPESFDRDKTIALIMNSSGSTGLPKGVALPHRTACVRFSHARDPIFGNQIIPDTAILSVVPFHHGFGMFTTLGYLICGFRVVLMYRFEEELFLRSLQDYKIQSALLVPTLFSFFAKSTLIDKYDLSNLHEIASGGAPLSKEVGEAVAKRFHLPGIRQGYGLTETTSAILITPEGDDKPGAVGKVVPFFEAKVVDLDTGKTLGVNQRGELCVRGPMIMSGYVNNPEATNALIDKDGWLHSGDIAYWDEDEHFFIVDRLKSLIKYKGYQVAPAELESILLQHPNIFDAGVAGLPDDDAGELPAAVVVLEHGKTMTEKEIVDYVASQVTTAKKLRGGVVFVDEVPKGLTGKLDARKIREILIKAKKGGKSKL
#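 Purified P. pyralis luciferase, 10 nM final, with Km-level 10 uM D-luciferin and 10 uM ATP in 50 mM Tris acetate pH 7.5, 10 mM Mg acetate, 0.01% Tween-20, 0.05% BSA; 6-point qHTS titration about 60 µM downward; luminescence read.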
# NPC1 prom act = activators of NPC1 promoter; Huh7 NPC1 promoter luciferase reporter, 24 h; Potency, µM (top dose mostly 9.22 µM), inactives show top-dose activation, hits mostly activators; hit rate 2.4% among 320,000; note: % of control where 0% means no effect; nearly all actives have a fitted effect of over 60% in size
#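 Cells: Huh7 expressing luciferase under the NPC1 promoter, 1500/well. Seeded 2 h, compound added, incubated 24 h at 37 °C. Luciferase reagent, 10 min ambient, then luminescence.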
# ELG1 repair inh = inhibitors of ELG1-dependent DNA repair in HEK293T cells; HEK293T ELG1-luciferase reporter, luminescence, 16 h; DNA damage induced by 5-fluorouridine; Potency, µM (series often up to 46.1 µM), for the others: top-dose activity change, negative = inhibition, actives largely listed as inhibitors; hit rate 2.3% among 330,000; AID 504467; note: % is set by controls: 0 for no effect and ±100 for the full control effect; nearly all actives have a fitted effect of over 55% in size
#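 Overnight (16 hr) co-exposure of 2,000 cells/well to 5-fluorouridine and compound at 37 °C preceded detection. Luciferase was quantified via ONE-Glo luminescence; loss of signal denotes inhibition.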
# * hit, by the source's call; ? = inconclusive; · = no result given; [ ] = another dose, or the depositor's remark. Calls come from the whole dose curve; as a rule, active = well fitted curve in the direction sought with a large enough effect; inconclusive = small, poorly fitted or top-dose-only effect, or another doubt; inactive = no such curve, though single readings can be large; an effect the other way counts as inactive or inconclusive. Potency is the fitted concentration of half-maximal effect.
SMILES,Rab9 promoter act,SMN2 splice enh,ELG1 genotoxic,FLuc modulator,NPC1 prom act,ELG1 repair inh
Cc1ccc(C(=O)COc2ccc3c(C)cc(=O)oc3c2)cc1,-3%,·,0%,?,1%,?
O=C(Nc1sc2c(c1C(=O)NCc1ccco1)CCCC2)c1cc(=O)c2ccccc2o1,·,15%,·,-17%,·,·
N#CC1=C(SCC(=O)c2ccc(Br)cc2)NC2=C(C(=O)CCC2)C1c1ccco1 (centres undefined),-1%,-58%,-8%,-2%,-22%,13µM*
Cc1c(C(=O)Nc2ccc(F)c(C(F)(F)F)c2)sc2nc(-c3ccccc3)cn12,·,·,·,-1%,·,·
Cc1ccc(CN(C(=O)c2cc3ccccc3oc2=O)C2CCS(=O)(=O)C2)cc1 (centres undefined),?,4%,23%,17µM*,?,?
Cc1cc(Cl)ccc1OCc1nc(-c2ccc(O)cc2)n[nH]1,0%,10%,-2%,11µM*,-3%,23%
COCCCn1c(=O)c2ccccc2n(CC(=O)N2CCCc3ccccc32)c1=O,-6%,·,-4%,-1%,2%,-5%
O=C(CN1C(=O)COc2ccccc21)Nc1ccc2c(c1)OCCO2,10%,10%,5%,-19%,12%,21%
C/C(=N/NC(=O)c1ccc(Cn2cccn2)o1)c1cccc(NC(=O)c2ccncc2)c1,-2%,·,-1%,?,3%,?
Cc1ccc2c(=O)cc(C(=O)Nc3c(C(=O)Nc4cccc(Cl)c4)oc4ccccc34)oc2c1,·,-4%,·,1%,·,·
Cc1ccc(-n2cnc3cc(NCc4cccs4)ccc32)cc1,?,-22%,9.2µM*,11µM*,?,?
O=C(OCc1c(Cl)cccc1Cl)c1ccccn1,8%,3%,1%,0%,-2%,11%
O=c1[nH]c(CSc2nc3ccccc3[nH]2)nc2c1cnn2-c1ccccc1,-7%,-18%[1.84 µM],0%,?,-7%,12µM*
CCOC(=O)c1sc(NC(=O)Nc2ccccc2F)nc1C,0.45µM*,-59%,0.26µM*,0.17µM*,?,?
COc1ccc(-c2csc(Nc3cccnc3)n2)cc1OC,28%,-13%,4%,2.4µM*,15%,?
C/C(=N\NC(=S)Nc1cccc(C)c1)c1cccc(N)c1,28%,?,9%,?,20%,?
COc1cccc(C(=O)Nc2nnc(-c3ccccc3)s2)c1,1.6µM*,·,?,4.8µM*,1.4µM*,?
Cc1nnsc1-c1nnc(SCC(=O)c2ccccc2)n1C1CC1,10%,·,-2%,-7%,5%,15%
O=C(CSc1nnc2ccccn12)c1ccc(OC(F)F)cc1OC(F)F,17%,-14%,16%,3%,0%,?
Cc1ccc(NC(=S)N(CCN(C)C)Cc2cccs2)cc1,-2%,-20%,-4%,0%,-8%,-15%
CC1=C(C(=O)Nc2ccccc2)C(c2ccncc2)n2nc(SCc3ccccc3Cl)nc2N1 (centres undefined),·,12%,·,-6%,·,·
COc1cccc(C(=O)Nc2ccc(F)c(F)c2F)c1,?,?,?,17µM*,?,?
COc1ccc(CCNC(=O)CCc2cn(Cc3ccc(F)cc3)c3ccccc23)cc1OC,·,·,·,-8%,·,·
COc1ccccc1Cc1nc2ccccc2nc1SCC(=O)NCc1ccccc1Cl,·,·,·,-2%,·,·
CCOC(=O)c1csc(NC(=O)c2cc3ccccc3o2)n1,?,·,?,3.4µM*,?,?
SMILES,Rab9 promoter act,SMN2 splice enh,ELG1 genotoxic,FLuc modulator,NPC1 prom act,ELG1 repair inh
c1ccc2c(c1)oc1c(Nc3ccc4c(c3)OCO4)ncnc12,1µM*,?,5.8µM*,2.1µM*,1.4µM*,?
Cc1ccc(C(=O)c2coc3c2C(=O)C(=O)c2ccccc2-3)cc1,20%,-14%,14µM*,?,15%,?
CCCc1ccc(-c2ccc(-c3noc(-c4ccncc4)n3)cc2)nc1,-7%,·,-3%,?,-9%,0%
O=C(O)c1cccc(-n2cc(-c3cccc(C(F)(F)F)c3)cn2)c1,0.35µM*,·,?,1.2µM*,0.32µM*,?
CCN/C=C(\C#N)S(=O)(=O)c1ccc(Br)cc1,2%,·,-2%,1%,2%,-8%
CC1CCc2c(sc3nc(SCC(=O)NCc4ccco4)nc(N)c23)C1 (centres undefined),3%,-21%,14%,4.8µM*,13%,-6%
C/C(=N\Nc1nc2ccccc2[nH]1)c1ccc2c(c1)OCO2,15%,0%,-5%,27µM*,14%,-7%
O=C(N/N=C/c1cccc2ccccc12)c1cccnc1,1%,·,6%,15µM*,2%,?
O=C(CSc1nnc(-c2ccccc2F)o1)Nc1ccccc1Cl,·,·,·,1%,·,·
COC(=O)[C@@H]1C[C@@H]2CC[C@@H](O)C[C@@H]2N1CC1CCCCC1,·,3%,·,·,·,·
C=C(CC(=O)O)C(=O)O (tested in a mixture with another compound),·,1%[9.22 µM],·,·,·,·
C/C(N)=C(/C#N)C(=O)CSc1nc2ccccc2[nH]1,?,?,21µM*,21µM*,?,?
Cc1c(CNCc2ccc(OC(C)C)cc2)c(C(=O)O)c(C)n1Cc1ccc(Cl)cc1,·,16%,·,-2%,·,·
COc1ccc(C2/C=C\CN(C(=O)OCc3ccccc3)CC(=O)N2Cc2ccc(F)cc2)cc1 (centres undefined),-9%,·,-2%,2%,-1%,-9%
COc1cc(SC)ccc1C(=O)N1CCn2c3c(c4cc(C)ccc42)CCCC31 (centres undefined),·,10%,·,-15%,·,·
Cc1ccc2cc(C3CC(c4ccco4)=NN3S(=O)(=O)c3ccccc3)c(Cl)nc2c1 (centres undefined),-4%,32µM*,-2%,3%,-3%,-3%
CCOC(=O)CC(=O)Nc1ccc(C(=O)OCC)cc1,1%[1.84 µM],-4%,19%,-20%,0%,20%
O=C(Nc1ccc2c(c1)OCCO2)C1CC(c2ccccc2Cl)=NO1 (centres undefined),4µM*,·,6%,19µM*,4µM*,?
CCOc1ccc(CCNC(=O)CSCC(=O)Nc2cccc(C)c2)cc1OCC,-6%,·,-1%,1%,-4%,-1%
COc1ccc(OC)c(NC(=O)Nc2nnc(N3CCCCC3C)s2)c1 (centres undefined),7%,·,7%,19µM*,11%,0%
Cc1c(CCC(=O)NCCCCCC(=O)O)c(=O)oc2cc3occ(-c4ccccc4)c3cc12,-10%,·,0%,?,0%,7%
C/C(=N\N=C(/N)c1nonc1N)c1ccc2c(c1)OCO2,0.89µM*,·,?,2.7µM*,0.63µM*,?
O=Cc1ccccc1OCCCOc1cccc2cccnc12,23%,·,6%,13µM*,22%,23%
